An excerpt weighted towards active compounds, which were near 12% of everything screened.
JMJD2A Tudor inh: blocks the human JMJD2A Tudor domain. hit rate 4.4% among 390,000. O75164. Potency, µM (doses to about 114 µM), without a hit: at the highest dose activity change, negative = inhibition, actives largely listed as inhibitors. AlphaScreen JMJD2A-Tudor / H3K4me3 peptide binding; note: % is set by controls: 0 for no effect and ±100 for the full control effect; nearly all actives have a fitted effect of over 50% in size
HP1b binding inh: blocks HP1-beta chromodomain binding to methylated histone tails. P83916. AlphaScreen HP1-beta / biotin-H3K9me3 peptide binding. Potency, µM (top dose mostly 114 µM), for inactives: top-dose activity change, negative = inhibition, most hits filed as inhibitors. hit rate 0.56% among 390,000; note: nearly all actives have a fitted effect of over 70% in size
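AlphaScreen: HP1-beta (50 nM) preformed 30 min with biotin-H3(1-18)K9me3 peptide (50 nM) in PBS pH 7.4, 0.01% Tween-20. Compound added for 30 min at RT, then streptavidin donor/nickel chelate acceptor beads (10 ug/mL) for 30 min.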
L3MBTL1 inh: blocks human L3MBTL1. Q9Y468. AlphaScreen L3MBTL1–H3K9me1 peptide binding. Potency, µM (series often up to 57.1 µM), inactives show top-dose activity, negative = inhibition, usual class: inhibitors. hit rate 0.66% among 230,000. AID 485360; note: % is set by controls: 0 for no effect and ±100 for the full control effect; nearly all actives have a fitted effect of over 60% in size
Target sequence (Q9Y468 whole entry, looked up): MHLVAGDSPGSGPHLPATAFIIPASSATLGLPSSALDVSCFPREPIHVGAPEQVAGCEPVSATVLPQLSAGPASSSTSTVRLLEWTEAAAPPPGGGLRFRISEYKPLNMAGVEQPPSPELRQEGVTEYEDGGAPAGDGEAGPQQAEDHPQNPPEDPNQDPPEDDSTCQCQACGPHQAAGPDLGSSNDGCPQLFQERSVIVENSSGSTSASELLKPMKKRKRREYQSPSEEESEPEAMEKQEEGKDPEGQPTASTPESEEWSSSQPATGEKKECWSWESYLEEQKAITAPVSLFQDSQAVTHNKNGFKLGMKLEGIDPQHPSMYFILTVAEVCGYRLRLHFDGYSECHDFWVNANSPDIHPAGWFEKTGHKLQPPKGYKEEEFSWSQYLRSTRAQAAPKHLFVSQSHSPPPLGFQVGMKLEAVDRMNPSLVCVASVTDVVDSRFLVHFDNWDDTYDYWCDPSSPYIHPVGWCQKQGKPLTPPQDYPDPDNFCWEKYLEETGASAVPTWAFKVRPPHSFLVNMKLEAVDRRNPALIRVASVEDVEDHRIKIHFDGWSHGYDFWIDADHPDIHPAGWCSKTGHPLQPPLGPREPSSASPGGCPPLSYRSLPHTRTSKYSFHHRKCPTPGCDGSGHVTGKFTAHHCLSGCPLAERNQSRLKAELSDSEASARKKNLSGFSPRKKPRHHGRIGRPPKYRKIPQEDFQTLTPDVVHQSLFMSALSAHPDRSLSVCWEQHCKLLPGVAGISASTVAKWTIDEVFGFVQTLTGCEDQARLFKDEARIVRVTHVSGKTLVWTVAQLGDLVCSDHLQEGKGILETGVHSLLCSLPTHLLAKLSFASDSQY
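First, the protein-peptide complex forms for 30 min at room temperature (L3MBTL1 50 nM, biotinylated H3K9me1 peptide 75 nM). Next, compounds are pin-transferred and incubated 30 min. Finally, AlphaScreen beads are added and read after 30 min.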
Sfp PPTase inh: inhibitors of Bacillus subtilis Sfp phosphopantetheinyl transferase; Q9F4F7; Biochemical Sfp PPTase activity, qHTS; Potency, µM, inactives show largest response in the series, negative = inhibition, most hits filed as inhibitors; hit rate 3.5% among 310,000; AID 1490;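 note: the enzyme is Sfp with the accession as filed and its product quenches rhodamine fluorescence; 0% = enzyme reaction without inhibitor and -100% = no enzyme wells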
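After 15 min at room temperature with compound, 15 nM Sfp received 5 uM rhodamine-CoA plus 12.5 uM BHQ-2-ybbR (50 mM Hepes pH 7.6, 10 mM MgCl2). Rate came from the fluorescence difference over 30 min, ex 525/em 598 nm.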
G9a inh: G9a (human) methyltransferase inhibition | Potency, µM (doses to about 102 µM), without a hit: at the top dose activity, negative = inhibition, hits mostly inhibitors | Q96KQ7 | G9a H3K9 monomethylation, AlphaScreen, 2 h | AID 504332 | hit rate 8.8% among 350,000; note: % is set by controls: 0 for no effect and ±100 for the full control effect; nearly all actives have a fitted effect of over 75% in size
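Using a bead-based AlphaScreen, monomethylated H3K9 product from 2 h room-temperature reactions (G9a 20 nM, peptide 500 nM, SAM 20 uM) was detected with 0.5 ug/mL rabbit anti-H3K9me1 antibody.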
BAZ2B block: inhibitors of human BAZ2B bromodomain. AlphaScreen BAZ2B-H3K14Ac peptide displacement. AID 504333. Potency, µM (top dose mostly 114 µM), for inactives: at the top dose activity change, negative = inhibition, most hits filed as inhibitors. hit rate 4.4% among 360,000; note: % is set by controls: 0 for no effect and ±100 for the full control effect; nearly all actives have a fitted effect of over 60% in size
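Complex of BAZ2B and biotin-H3K14Ac (50 nM apiece) forms over 30 min at RT, then faces library compounds up to 110 uM for another 30 min; AlphaScreen beads added, 20 min dark incubation, luminescence read.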
* hit, by the source's call; u = inconclusive; x = not tested or not shown; [ ] = another dose, or the depositor's remark. Calls come from the whole dose curve; as a rule, active = well fitted curve in the direction sought with a large enough effect; inconclusive = small, poorly fitted or top-dose-only effect, or another doubt; inactive = no such curve, though single readings can be large; an effect the other way counts as inactive or inconclusive. Potency is the fitted concentration of half-maximal effect.

SMILES	JMJD2A Tudor inh	HP1b binding inh	L3MBTL1 inh	Sfp PPTase inh	G9a inh	BAZ2B block
Fc1ccc(F)c(C2=NNC(=NCC3CCCO3)SC2)c1 (configuration not stated)	-21.6%	23.3%	-24.6%	44.7µM*	u	u
CC(C)C(C(=O)O)N1C(=O)/C(=C/C=C/c2ccco2)SC1=S (configuration not stated)	3.55µM*	u	1.78µM*	20µM*	3.55µM*	4.47µM*
COc1ccc(NC(=O)CCn2cnnn2)cc1	-26.8%	39.0%	x	x	-21.2%[59 µM]	3.4%
O=C(CSc1ccc2ccccc2c1)N1CCN(c2ccc(O)cc2)CC1	50.1µM*	-27.9%	u	50.1µM*	15.8µM*	50.1µM*
O=S(=O)(c1ccc(S(=O)(=O)N2CCN(C3CCCCC3)CC2)cc1)N1CCCCCC1	-16.4%	27.2%	7.9%	4.4%	-8.3%[59 µM]	0.0%
COc1cccc(/C=C/C(=C2/C(=O)N(c3ccccc3)N=C2C)c2ccccc2)c1OC	u	-35.5%	13.1%	3.0%	1.41µM*	4.47µM*
CC(=O)Nc1ccc(NC(=O)CSc2ccc(C(F)(F)F)cc2[N+](=O)[O-])cc1	-8.8%	8.9%	-2.6%	-2.0%	44.7µM*	-10.1%
c1ccc(-c2ccc(OCCOCCn3cncn3)cc2)cc1	31.6µM*	u	-3.8%[11.4 µM]	-19.4%	u	50.1µM*
C=CCn1cccc(C(=O)Nc2ccc(N(C)C)cc2)c1=O	u	-21.3%	x	9.9%	12.6µM*	-27.3%
COc1ccc(N2CCN(c3ncnc4c3[nH]c3ccccc34)CC2)cc1	50.1µM*	-13.1%	x	-12.1%	12.6µM*	u
CCNc1nc(NCC)n2c(SC(C(=O)Nc3cc(C)ccc3OC)c3ccccc3)nnc2n1 (configuration not stated)	-19.3%	21.5%	6.2%	50.1µM*	u	-11.4%
CCC(C)NC(=O)C1CCN(C(=O)c2cc3sccc3n2Cc2ccc(Cl)cc2)CC1 (configuration not stated)	7.6%	49.4%	x	x	-3.1%[59 µM]	-1.2%
CCCCCc1cc(=O)oc2c(C(CCN3CCCC(C)C3)c3ccc(OC)cc3)c(OC)cc(OC)c12 (configuration not stated)	u	-15.8%	x	25.1µM*	u	u
Cc1ccc(CNC(=O)CSc2nc3c(sc4ccccc43)c(=O)n2CCCC(=O)NCCO)cc1	-13.1%	23.3%	x	x	-3.1%[59 µM]	-22.6%
CCCCCCCCCCCCCCCC(N)=O	x	x	x	10.3%	x	x
COc1ccc(/C=N/NC(=O)c2ccccc2OCc2ccccc2)c(OC)c1	-14.8%	15.3%	-20.7%	-13.1%	3.7%	-6.8%
CCCCN(C(=O)CCCSc1nc2ccccc2[nH]1)c1c(N)n(Cc2ccccc2)c(=O)[nH]c1=O	-2.1%	16.2%	x	2.3%	10µM*	-8.8%
Cc1ccc(/C=N/N2CCCCC2)o1	-7.1%	1.5%	x	-42.2%	u	-15.9%
CCN(c1ccccc1)c1nnc(NC(=O)Nc2ccc(C)cc2)s1	3.3%	44.7%	x	x	-44.5%[59 µM]	0.7%
O=C(NNc1ccccc1F)c1cccs1	-10.2%	57.8%	x	x	x	x
O=C(Nc1c(C(=O)N2CCN(c3ccccc3)CC2)oc2ccccc12)c1ccc(Br)o1	-21.2%	32.5%	x	x	u	-28.5%
COc1cccc(C2C(C#N)=C(N)SC(c3ccccc3)C2[N+](=O)[O-])c1 (configuration not stated)	u	-12.9%	-26.6%	16.5%	u	50.1µM*
O=C1CC(c2ccco2)CC(O)=C1C=NCC1NCCc2ccccc21 (configuration not stated)	-20.7%	13.5%	2.2%	-2.4%	-23.5%[59 µM]	-6.2%
C/[N+]([O-])=C\CC(=O)c1ccc(-c2ccccc2)cc1	31.6µM*	-10.7%	13.9%	-15.3%	14.1µM*	-27.4%
COCCCN1C(=O)C(=O)/C(=C(/O)c2ccccc2)C1c1ccc2c(c1)OCO2 (configuration not stated)	u	20.4%	-4.4%	22.5%	56.2µM*	-35.1%
SMILES	JMJD2A Tudor inh	HP1b binding inh	L3MBTL1 inh	Sfp PPTase inh	G9a inh	BAZ2B block
Cc1ccc[n+](CC(=O)c2ccc(NC(=O)c3ccccc3)cc2)c1	-7.6%	38.0%	7.9%	18.7%	-5.9%	-4.4%
Cc1ccc(O)c(N=Cc2sc3ccccc3c2Cl)c1	-31.0%	-15.1%	0.0%	u	u	u
Cc1nc(N)sc1-c1csc(Nc2cccc(O)c2)n1	u	u	-1.5%	-21.0%	44.7µM*	56.2µM*
O=C(Nc1ccc(Cl)cc1)Nc1ccccc1CC[N+](=O)[O-]	22.4µM*	-7.7%	-4.0%	-2.9%	-43.0%	-28.3%
CN(CCNC(=O)c1cn(C)c2ccc(S(=O)(=O)N3CCCC3)cc2c1=O)CCc1ccccc1	-7.9%	20.9%	0.3%	9.9%	2.24µM*	-3.8%
COc1ccc(OCC(=O)N/N=C/c2ccc(N(C)C)cc2)cc1	-34.0%	2.1%	x	-1.5%	44.7µM*	u
O=C(NCCCN1CCOCC1)c1cc(-c2ccco2)nc2ccccc12	50.1µM*	-6.2%	u	x	x	x
CCOc1ccc(-c2cc3nc(C4CCN(C(=O)OC(C)(C)C)CC4)c(C(=O)Nc4cccc(Cl)c4C)cn3n2)cc1	-5.3%	58.8%	x	x	3.2%[59 µM]	-1.9%
COCCn1c(C)cc(O)c(C(c2cccc(F)c2)N2CCN(c3ccccc3)CC2)c1=O (configuration not stated)	-14.6%	31.1%[57 µM]	x	x	u	7.2%
O=C(NCCc1ccccc1)C(=O)NCC1OCCN1S(=O)(=O)c1ccc2c(c1)OCCO2 (configuration not stated)	-11.7%	42.1%	x	9.7%	x	-8.3%
O=[N+]([O-])c1ccc([S+](=O)([O-])N2CCN([S+](=O)([O-])c3ccc4c(c3)OCCO4)CC2)c([N+](=O)[O-])c1	-6.2%	x	x	x	x	x
O=C1CCC[C@@H](C(C(=O)OCc2ccccc2)C(=O)OCc2ccccc2)C1	x	x	x	1.5%	x	x
CCOc1ccc(NC(=S)Nc2ccc3nsnc3c2)cc1	-35.6%	u	-20.4%	u	u	-34.2%
O=c1c2ccccc2oc2nc(-c3ccco3)n(Cc3ccccc3)c(=O)c12	-13.6%	20.4%	3.8%	5.7%	u	56.2µM*
CC(C)(C)n1cnc2cc(NCc3ccc(Br)cc3)ccc21	20µM*	u	x	-13.5%	50.1µM*	31.6µM*
COc1ccc(N=Cc2c(O)[nH]c3ccccc23)cc1	-14.4%	7.5%	-9.3%	18.3%	-37.9%[59 µM]	-6.7%
O=C(COC(=O)/C=C/c1cccc(Cl)c1)Nc1ccc(N2CCOCC2)cc1	-11.7%	21.9%	-0.1%	x	x	x
Cc1cc(C)cc(NC(=O)Cn2nnc(-c3ccccc3F)n2)c1	-10.4%	59.7%	x	x	3.4%[59 µM]	-2.6%
Cc1cc(=O)n(CC(=O)Nc2ccc([N+](=O)[O-])cc2)c(-n2nc(C)cc2C)n1	-12.3%	37.4%	x	x	u	-19.1%
CCCCOc1ccc(C(=O)NCCc2sc3nc(-c4ccc(OC)cc4)nn3c2C)cc1	-5.5%	33.6%	x	x	-0.6%[59 µM]	0.2%
CCCN(CCC)c1nc2ccccc2nc1C(C#N)C(=O)OCCOC (configuration not stated)	-9.6%	8.5%	x	-14.8%	-23.7%[59 µM]	-31.0%

Assay outcomes as filed in PubChem BioAssay.
